Shown are actives, neighbours in structure and some others; about 13% of the full set was active somewhere.
Pf growth 48h: Primary qHTS for delayed death inhibitors of the malarial parasite plastid, 48 hour incubation | P. falciparum luciferase growth in erythrocytes, 48 h | Potency, µM (highest dose often 28.7 µM), without a hit: at the highest dose activity change, negative = inhibition, hits mostly inhibitors | actives 5.9% (n = 310,000); also: potency is read from the fitted curve at half-maximal effect
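Here the parasites carry a stable luciferase gene and grow inside erythrocytes in Albumax-based RPMI medium with compound for one erythrocytic cycle. Activity is scored as loss of luminescent signal.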
Pf growth 96h: Primary qHTS for delayed death inhibitors of the malarial parasite plastid, 96 hour incubation | P. falciparum luciferase reporter growth, 96 h | Potency, µM (titrated, usually from 28.7 µM), for the others: at the highest dose activity change, negative = inhibition, hits mostly inhibitors | actives 6.9% (n = 320,000); also: potency is read from the fitted curve at half-maximal effect
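Compounds incubated with erythrocytes infected by luciferase-expressing P. falciparum (2% hematocrit, 0.05% parasitemia final) for 96 hours, 37 C in 5% CO2. Growth inhibition scored as decreased luciferase luminescence.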
HCMV antiviral: qHTS Assay for inhibitors of the human cytomegalovirus (HCMV). HFF cells, HCMV-luciferase reporter, 72 h; active compounds read low. activity change, negative = inhibition, % at 57.5 µM. actives 4.5% (n = 410,000); in the data active = activity change below about -60%; inconclusive = no clear call, values can overlap the other calls; inactive = above about -39%
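Two-dose cell screen: HFF monolayers treated with compounds and infected with luciferase-expressing HCMV at 1 PFU/cell, 72 h at 37C, then lysed for luciferase measurement.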
HCV inh: qHTS Assay for Inhibitors of Hepatitis C Virus (HCV) | actives 3.4% (n = 340,000) | Huh7.5.1 HCVcc-Cre infection, luciferase reporter, 44 h | AID 651820, 2012 | Potency, µM (doses to about 41.8 µM), without a hit: top-dose activity change, negative = inhibition, usual class: inhibitors; also: potency is read from the fitted curve at half-maximal effect
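HCVcc-Cre virus at an moi near 0.5 was added right after compound to cells cultured 4 h from seeding (1,000 cells/well). Luciferase activity was determined 44 h later, 15 min after substrate addition at RT.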
Numbers without * were called inactive; i = inactive; ? = inconclusive; · = no result given; [ ] = remark or other dose. Unless noted, calls follow the shape of the dose curve; as a rule, active = well fitted inhibition curve with a large enough effect; inconclusive = small, poorly fitted or top-dose-only effect, or another doubt; inactive = no such curve, though single readings can be large or run the other way. % is scaled to controls: 0 for no effect and ±100 for the full control effect.

SMILES	Pf growth 48h	Pf growth 96h	HCMV antiviral	HCV inh
CCOc1ccc(CN(C)C(=O)c2ccc3c(c2)NC(=O)C(C)S3)cc1OC (stereo unspecified)	?	?	-18	13µM*
CCC(=O)N1CCc2cc(S(=O)(=O)NC(C(=O)NCCc3ccccc3)C(C)C)ccc21 (stereo unspecified)	·	·	15	·
COc1ccccc1C(=O)C1CCCN(C(=O)CSc2ccccn2)C1 (stereo unspecified)	6%	10µM*	-19	5%
C[C@@H]1[C@H]2[C@@H]3CC[C@@H](C3)[C@H]2CN[C@H]1c1cn(Cc2ccccc2)c2ccccc12	·	·	-5	22µM*
CC(C)[C@H](NC(=O)[C@H](CC(=O)O)NC(=O)[C@H](CCCCN)NC(=O)[C@@H](N)CCCN=C(N)N)C(=O)N[C@@H](Cc1ccc(O)cc1)C(=O)O	5%	-11%	·	6%[8.37 µM]
COc1ccc(-n2c(=O)c3sc4ccccc4c3n(CC(=O)N3CCCC3)c2=O)cc1	·	·	-13	·
Cc1ccccc1C(=O)NNc1ccc(-c2csnn2)cc1	1.9µM*	13%	45	4%
CN1CCC(N(C)S(=O)(=O)c2ccc(NC(=O)Cc3ccc(F)cc3)cc2)CC1	-4%	?	11	?
COc1cccc(OCc2cc(C(=O)NC3CCOCC3)no2)c1	30%	0%	43	2%
COc1cc(OC)c(NC(=O)N2CCSc3ccccc32)cc1Cl	·	·	0	·
COc1ccc(C(=O)Cn2c(=O)n3nc(CCn4nc(C)cc4C)nc3c3cc(OC)c(OC)cc32)cc1	·	·	-14	·
Cc1ccc(C(=O)NNC(=O)C2CC2)cc1Br	14%	28%	37	6%
COc1ccc(OC)c(C2=C/C(=C/c3ccccn3)C(=O)O2)c1	?	5.2µM*	32	7%
COc1cc(NC(=O)c2cnc(NCc3ccccc3)nc2C)cc(OC)c1OC	?	11%	-33	3.5µM*
COc1ccc(N2C(=O)c3ccccc3NC2c2ccc(OC)c(Cn3cc([N+](=O)[O-])cn3)c2)cc1 (stereo unspecified)	?	44%	31	-26%
CSc1ncc2c(n1)-c1cc(C)ccc1SC2	4%	9%	-98*	8.9µM*
CS(=O)(=O)c1nc(S(=O)(=O)c2ccc(Cl)cc2)c(N2CCN(CCO)CC2)s1	-10%	?	-63*	-2%
Cn1c(=O)[nH]c(=O)c2c1nc(N1CCCCC1)n2CCCSc1nc2ccccc2s1	?	4.1µM*	-28	10µM*
CCO[C@H]1O[C@@H]([C@H](COCc2ccccc2)OCc2ccccc2)[C@@H](OCc2ccccc2)[C@H]1O	6.4µM*	4.5µM*	·	·
Cc1nonc1OCC(C)(COc1nonc1C)NC(=O)c1ccc(Cl)cc1	8.3µM*	4.7µM*	11	-15%
c1ccc(Cn2nnnc2CN2CCN(c3ncccn3)CC2)cc1	-9%	4.7µM*	9	13%
Cc1ccc(-c2c(C)n([O-])c3c([n+]2=O)CCCCC3)o1	42%	100%	18	3%
CCOc1ccc(NC(=O)c2ccc3c(c2)CCN3S(=O)(=O)c2ccc(Cl)cc2)cc1	·	·	-14	·
CCS(=O)(=O)N1CCc2cc(C(=O)Nc3ccc(OC)cc3OC)ccc21	·	·	-4	·
COc1ccc(-c2cc(C3CCN(CC(O)C(F)(F)F)CC3)[nH]n2)cc1 (stereo unspecified)	·	-25%	-18	-13%
SMILES	Pf growth 48h	Pf growth 96h	HCMV antiviral	HCV inh
Cn1c(Oc2ccc(F)cc2)nc2c1c(=O)n(Cc1ccccc1Cl)c(=O)n2C	·	·	-10	·
CCN(CC)C(=O)c1ccc(NC(=O)COc2ccc(-c3nn(C)c(=O)c4ccccc34)cc2)cc1	13µM*	?	5	?
COc1ccc(-c2csc(N3C(=O)C4C5c6ccccc6C(c6ccccc65)C4C3=O)n2)cc1 (stereo unspecified)	14%	i	-62*	8%
O=C(NCc1ccco1)c1nn2c(C(F)(F)F)cc(-c3cccs3)nc2c1Cl	3%	·	38	?
CCNC(=O)O/N=C(\C)c1sc(-c2ccc(Cl)cc2)nc1C	180%	244%	170	10µM*
O=c1cc(-c2ccccc2)c2ccc(O)c(CN3CCCCC3)c2o1	10µM*	27%	9	12%

Screening results: PubChem, National Center for Advancing Translational Sciences (NCATS)
